Experimental data taken from PMC4336329 (PLoS ONE, 2015).
Out of some 310,000 compounds screened, about 14,000 (4.5%) showed an effect of 50% or more. Effects have a minus sign here. The list comes from a sample in which strong results are over-represented; it also holds similar structures and randomly drawn compounds.

These molecules were tested against human ether-à-go-go-related gene (hERG) potassium channel (human, UniProt Q12809) (assay: primary screen, population patch clamp on CHO cells stably expressing hERG; higher = less effect of the substance).
Sequence of human ether-à-go-go-related gene (hERG) potassium channel (Q12809 whole entry, looked up): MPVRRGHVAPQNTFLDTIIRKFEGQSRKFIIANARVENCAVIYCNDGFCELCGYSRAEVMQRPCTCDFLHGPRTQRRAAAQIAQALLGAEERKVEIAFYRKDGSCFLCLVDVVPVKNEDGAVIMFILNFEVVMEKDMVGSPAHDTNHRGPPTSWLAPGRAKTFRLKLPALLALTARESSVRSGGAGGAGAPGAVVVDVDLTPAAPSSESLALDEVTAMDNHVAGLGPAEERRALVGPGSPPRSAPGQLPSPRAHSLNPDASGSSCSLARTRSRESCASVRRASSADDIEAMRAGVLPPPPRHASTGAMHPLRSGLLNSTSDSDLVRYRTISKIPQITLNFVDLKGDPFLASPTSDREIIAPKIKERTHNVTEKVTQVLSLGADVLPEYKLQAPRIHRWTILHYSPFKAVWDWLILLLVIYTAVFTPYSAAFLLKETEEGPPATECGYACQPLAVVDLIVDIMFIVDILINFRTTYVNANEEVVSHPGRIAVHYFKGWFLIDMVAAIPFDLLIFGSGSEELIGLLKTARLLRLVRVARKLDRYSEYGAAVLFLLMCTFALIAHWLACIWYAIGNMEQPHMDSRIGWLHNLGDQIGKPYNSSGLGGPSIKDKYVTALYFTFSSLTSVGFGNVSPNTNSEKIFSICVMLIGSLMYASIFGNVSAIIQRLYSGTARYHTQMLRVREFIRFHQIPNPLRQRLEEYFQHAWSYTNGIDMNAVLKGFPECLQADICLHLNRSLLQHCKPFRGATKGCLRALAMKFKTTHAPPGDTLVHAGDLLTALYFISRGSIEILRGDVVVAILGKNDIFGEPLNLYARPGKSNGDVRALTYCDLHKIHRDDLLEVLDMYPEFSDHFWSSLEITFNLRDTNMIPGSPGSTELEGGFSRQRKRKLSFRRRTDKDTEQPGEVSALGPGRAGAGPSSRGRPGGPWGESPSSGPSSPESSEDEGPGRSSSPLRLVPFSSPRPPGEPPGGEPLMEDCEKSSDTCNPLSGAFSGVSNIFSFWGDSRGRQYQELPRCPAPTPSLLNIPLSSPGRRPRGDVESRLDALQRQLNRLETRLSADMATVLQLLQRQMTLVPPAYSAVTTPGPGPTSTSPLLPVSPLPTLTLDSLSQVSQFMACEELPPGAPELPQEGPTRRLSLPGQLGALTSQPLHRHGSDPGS
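Further: peak tail current of the secondary pulse compared with the same well before compound.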

In order of rising “hERG current change (%, negative = inhibition) at 10uM” value:
1. CS(=O)(=O)Nc1ccc(C2=NN(C(=O)c3ccco3)C(c3cccc(F)c3)C2)cc1 (stereo not drawn)  -78.3%
2. CS(=O)(=O)Nc1ccc(C2=NN(C(=O)c3ccco3)C(c3ccccc3F)C2)cc1 (stereo not drawn)  -78.2%
3. CC(=O)c1cccc(CN2CCCC(CCC(=O)NCc3ccc(F)c(F)c3)C2)c1 (stereo not drawn)  -74.7%
4. O=C(CCC1CCCN(Cc2cccc3c2OCO3)C1)NCc1ccc(F)c(F)c1 (stereo not drawn)  -74.4%
5. CN1CCC(O)(c2ccc(Cl)cc2)C(C(=O)c2ccc(Cl)cc2)C1 (stereo not drawn)  -67.7%
6. Cc1cc(/C=C(/C#N)C(=O)Nc2ccc(Cl)cc2)c(C)n1-c1cccnc1  -67.5%
7. CCC(=O)N1N=C(c2ccc(NS(C)(=O)=O)cc2)CC1c1ccc(N(C)C)cc1 (stereo not drawn)  -66.2%
8. O=C(CCC1CCCN(Cc2ccc3c(c2)CCO3)C1)NCc1ccc(F)c(F)c1 (stereo not drawn)  -63.7%
9. O=C(CCC1CCCN(Cc2ccc3c(c2)OCCO3)C1)NCc1ccc(F)c(F)c1 (stereo not drawn)  -61.5%
10. CS(=O)(=O)Nc1cccc(C2=NN(C(=O)c3ccco3)C(c3cccs3)C2)c1 (stereo not drawn)  -59%
11. CC(=O)Nc1ccc(OCC(O)CN2CCN(c3ccc(Cl)cc3)CC2)cc1 (stereo not drawn)  -52.7%
12. CC(=O)Nc1ccc(OCC(O)CN2CCN(c3ccccc3Cl)CC2)cc1 (stereo not drawn)  -50.2%
13. CC(=O)c1cccc(CN2CCCC(CCC(=O)NCc3ccccc3F)C2)c1 (stereo not drawn)  -48.5%
14. CCC(=O)N1N=C(c2ccc(NS(C)(=O)=O)cc2)CC1c1ccc(C)cc1 (stereo not drawn)  -44.7%
15. O=C(CCC1CCCN(c2ncccn2)C1)NCc1ccc(F)c(F)c1 (stereo not drawn)  -40.8%
16. COc1cccc(CNC(=O)CCC2CCCN(Cc3ccc4c(c3)CCO4)C2)c1 (stereo not drawn)  -33.6%
17. CCS(=O)(=O)Nc1ccc(C2=NN(C(=O)c3ccco3)C(c3cccc(F)c3)C2)cc1 (stereo not drawn)  -32.4%
18. CC(=O)Nc1ccc(OCC(O)CN2CCN(c3cc(Cl)ccc3C)CC2)cc1 (stereo not drawn)  -30.8%
19. Cc1cc(/C=C(/C#N)C(=O)Nc2ccccc2)c(C)n1-c1cccnc1  -28.5%
20. CC(=O)Nc1ccc(OCC(O)CN2CCN(c3ccc(C)c(Cl)c3)CC2)cc1 (stereo not drawn)  -27.7%
21. CC(=O)Nc1ccc(OCC(O)CN2CCN(c3cccc(Cl)c3)CC2)cc1 (stereo not drawn)  -25.2%
22. O=C(CCC1CCCN(Cc2ccc3c(c2)OCCO3)C1)NCc1ccccc1F (stereo not drawn)  -24.2%
23. CC(=O)Nc1ccc(OCC(O)CN2CCN(c3ccc(F)cc3)CC2)cc1 (stereo not drawn)  -23.4%
24. CCC(=O)N1N=C(c2ccc(NS(=O)(=O)CC)cc2)CC1c1ccc(C)cc1 (stereo not drawn)  -14.1%
25. CS(=O)(=O)Nc1cccc(C2=NN(C(=O)c3ccccc3)C(c3cccs3)C2)c1 (stereo not drawn)  -14%
26. O=C(CCC1CCCN(Cc2ccncc2)C1)NCc1ccc(F)c(F)c1 (stereo not drawn)  -13.6%
27. Cc1ccc(C(=O)Cn2ncsc2=N)cc1  -12.5%
28. O=C(CCC1CCCN(C(=O)c2ccc3c(c2)OCO3)C1)NCc1ccc(F)c(F)c1 (stereo not drawn)  -8.73%
29. O=C(NC1CCCCC1)C(c1ccc(F)cc1)N(C(=O)c1csnn1)C1CCCC1 (stereo not drawn)  -7.88%
30. CCN1CCC(O)(c2ccccc2)C(C(=O)c2ccccc2)C1 (stereo not drawn)  -7.58%
31. O=C(CSc1nnc(-c2ccco2)o1)NC(=O)Cc1ccccc1  -5.31%
32. CCS(=O)(=O)Nc1cccc(C2=NN(C(=O)c3ccco3)C(c3ccco3)C2)c1 (stereo not drawn)  -4.98%
33. CCOC(=S)N/C(=N\S(C)(=O)=O)c1ccccc1  -2.92%
34. CS(=O)(=O)Nc1cccc(C2=NN(C(=O)c3ccco3)C(c3ccco3)C2)c1 (stereo not drawn)  -2.88%
35. CN1CCC(O)(c2ccccc2)C(C(=O)c2ccccc2)C1 (stereo not drawn)  -2.34%
36. O=C(CCC1CCCN(C(=O)c2ccncc2)C1)NCc1ccc(F)c(F)c1 (stereo not drawn)  -1.99%
37. Cc1ccc(C(=O)NCCc2ccc(S(=O)(=O)N3CCCC3)cc2)cc1  -0.599%
38. O=C(CCl)Oc1ccc2occ(C(=O)c3cccs3)c2c1  0.872%
39. COc1ccc(CN(C)C(=O)c2ccccc2Sc2ccccc2C#N)c(OC)c1  0.887%
40. COC(=O)Oc1ccc(/C=C/C(=O)OC(C)C)cc1OC(=O)OC  1.69%
41. COc1ccc(-c2noc(COc3ccc(Cl)c(C)c3)n2)cc1  2.81%
42. CC1=C(C(=O)N2CCCC(CCC(=O)NCc3ccc(F)c(F)c3)C2)OCCO1 (stereo not drawn)  3.36%
43. CC[C@@H](CCC=C(C)C)C(=O)N(Cc1ccccc1)c1ccccc1  3.94%
44. O=[N+]([O-])c1ccc(Cl)c(NC(=S)N2CCCC2)c1  5.47%
45. C/C(=N\Nc1ccc(Cl)c(C(=O)O)c1)c1ccccn1  5.73%
46. COc1ccc(N2C(=O)C3CCCN3C2c2ccccc2)cc1Cl (stereo not drawn)  7.28%
47. NS(=O)(=O)c1ccc(-c2cccc(/C=C3\SC(=O)NC3=O)c2)cc1  7.87%
48. Cc1cc(/C=C(\C#N)C(=O)Nc2ccccc2)c(C)n1-c1cccnc1  8.27%
49. Cc1c(C(=O)N2CCCC2)nnn1-c1nonc1N  8.67%
50. CC(C)N(O)C(=O)NC(C)(C)C  11.5%
51. Cc1cc(OC(=O)c2cccs2)ccc1C(C)C  12.1%
52. COc1ccc(C(=S)N2CCOCC2)cc1OC(=O)c1cc(OC)c(OC)c(OC)c1  16.2%
53. CCOc1ccc(C(=O)N(C)C2CCS(=O)(=O)C2)cc1 (stereo not drawn)  18.3%
54. O=C(c1ccco1)N1N=C(c2ccc(Br)cc2)CC1c1ccco1 (stereo not drawn)  18.5%
55. Cc1ccc(C2=NN(C(=O)c3ccccc3F)C(c3ccccc3F)C2)cc1 (stereo not drawn)  19%
56. Cc1ccc(S(=O)(=O)NC2CCCC2)cc1C(N)=O  20.1%
57. CCOc1cccc(SCc2noc(C(=O)NCC3CCCO3)c2C(=O)O)c1 (stereo not drawn)  32.2%
